Laboratory results taken from ChEMBL document CHEMBL4513146, “CO-ADD screening of Karazin Kharkiv National University (Ukraine) compounds”.
Measured potencies and affinities stand elsewhere.

Columns and labels:
Klebsiella pneumoniae = conditions: Concentration 32 ug.mL-1;; ASSAY_TEST Inhibition of Bacterial Growth; detection method Absorption (OD600); MEDIA CAMHB; plate type 384well; NBS; CORNING #3640; time 18 hr
Candida albicans = conditions: Concentration 32 ug.mL-1; ASSAY_TEST Inhibition of Fungal Growth; detection method Absorption (OD530)
Cryptococcus neoformans = conditions: Concentration 32 ug.mL-1; ASSAY_TEST Inhibition of Fungal Growth; detection method Resazurin; Absorption (OD600-OD570); plate type 384well; NBS; CORNING #3640

Structure (SMILES)	Inhibition (Klebsiella pneumoniae)	Inhibition (Candida albicans)	Inhibition (Cryptococcus neoformans)
COc1ccc(-c2cc3c4nn(CC(=O)Nc5ccc(C)c(C)c5)c(=O)n4ccn3n2)cc1	5.79%	-0.09%	-15.38%
COC(=O)c1ccc(NC(=O)Cn2nc3c4sc(N5CCCC5)nc4ncn3c2=O)cc1	-7.74%	1.38%	-4.89%
CC(C)c1ccc(N(Cc2ccccc2)S(=O)(=O)c2cccn3cnnc23)cc1	5.94%	6.69%	-11.77%
CCc1ccccc1NC(=O)Cn1nc2c(SCc3ccc(Cl)cc3)nccn2c1=O	13.77%	2.88%	-20.04%
Cc1ccc(-c2cc3c4nn(CC(=O)N5CCN(c6ccccc6F)CC5)c(=O)n4ccn3n2)cc1C	10.7%	3.33%	-14.81%
COc1cccc(C(=O)Cn2nc3n(CCC(C)C)c(=O)c4sccc4n3c2=O)c1	-2.35%	8.83%	-5.93%
CC(C)(C)S(=O)(=O)c1ccc2nn(CC(=O)Nc3ccc(Br)cc3)c(=O)n2n1	6.53%	2.28%	-17.49%
CCc1ccc(N(Cc2ccc(C)cc2)S(=O)(=O)c2cccn3c(C)nnc23)cc1	3.2%	0.84%	-6.65%
Cc1ccc(Oc2nc3ccccc3n3c(=O)n(CC(=O)Nc4ccc5c(c4)OCO5)nc23)cc1	4.57%	10.98%	-25.85%
O=C(CCc1nnc2c3cc(-c4ccc(F)cc4)nn3ccn12)NCc1ccccc1Cl	1.44%	9.78%	-27.21%
